# Laboratory results taken from the supplement of paper PMC10849652.
# The full data set covers some 8,800 targets. This sample favours those with a hit. About 0.5% of all pairs of compound and target were hits. Unmarked numbers belong to inactive results.
# Experiments:
# Experiment in all cases: log2 fold change, soluble protein after heating vs DMSO (PISA); higher = thermal stabilisation; K562 lysate, 10 uM; active = over 0.2 and 3.5 SD of the protein, either way, in both replicates (recomputed)
# [1] = compound: C#Cc1cccc(Nc2ncnc3cc(OCCOC)c(OCCOC)cc23)c1 [erlotinib]
# How it was run: (§1)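 Pellets of K562 cells were dounce-homogenised in PBS pH 7.4 with 1 mM MgCl2, and the crude extract was held at 1 mg/mL protein for a 30 min treatment with 10 μM compound. Aliquots were heated for 3 min over 48°C-58°C and pooled before NP-40 was added to 0.5% at 4°C. The supernatant from 21,000xg for 90 min was quantified by TMTpro 16plex LC-MS/MS with channel sums equalised. Values are reported from duplicates as log-two fold change in thermal stability relative to solvent controls.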
# [2] = compound: C/C(=N\NC(=O)C1=CC(=CC=C1)S(=O)(=O)N2CCOCC2)/C3=C(C=CC(=C3)Cl)O
# How it was run: as §1
# [3] = compound: C1=CC(=CC=C1C2=NC3=C(N2)C=C(C=C3)C(=O)N)OC4=CC=C(C=C4)Cl
# How it was run: as §1
# [4] = compound: C1=CC2=C(C=CC(=C2)/C=C\3/C(=O)NC(=NCC4=CC=CS4)S3)N=C1
# How it was run: as §1
# [5] = compound: C1=CC2=NC=CN=C2C=C1/C=C/3\C(=O)NC(=O)S3
# How it was run: as §1
# [6] = compound: C1=CC=C(C=C1)C2=NC(=C(N2)C3=CC=NC=C3)C4=CC(=C(C=C4)Cl)O
# How it was run: as §1
# [7] = compound: C1=CC=C2C(=C1)C3=NNC4=CC=CC(=C43)C2=O
# How it was run: as §1
# [8] = compound: C1CCN(C1)C(=O)NC2=CC=CC(=C2)NC3=NC=C(C(=N3)NCCC4=CN=CN4)Br
# How it was run: as §1
# [9] = compound: C1CN(CCC1(CC2=CC=C(C=C2)Cl)N)C3=NC=NC4=C3C=CN4
# How it was run: as §1
# [10] = compound: C1COCCN1CCN2C3=CC=CC=C3N=C2NC(=O)C4=CC(=CC=C4)[N+](=O)[O-] [IRAK-1-4 Inhibitor I]
# How it was run: as §1
# [11] = compound: C=CC(=O)N1CCC[C@@H](n2nc(-c3ccc(Oc4ccccc4)cc3)c3c(N)ncnc32)C1 [ibrutinib]
# How it was run: as §1
# [12] = compound: CC(=O)c1cnc2ccc(-c3cc(Cl)c(O)c(Cl)c3)nc2c1N[C@H]1CC[C@H](CN(C)C)CC1
# How it was run: as §1
# [13] = compound: CC(C)(C)Cn1c(N)nc2ccc(-c3[nH]c(C(C)(C)C)nc3-c3ccc(F)cc3)nc21 [ralimetinib]
# How it was run: as §1
# [14] = compound: CC(C)(O)CC(=O)NCCn1ccc2ncnc(Nc3ccc(Oc4cccc(C(F)(F)F)c4)c(Cl)c3)c21
# How it was run: as §1
# [15] = compound: CC(C)C1=C2N=C(C=C(N2N=C1)NCC3=CC=CC=C3)NCCCCCCN
# How it was run: as §1
# [16] = compound: CC1=C(C(CC(=O)N1)C2=CC=C(C=C2)C(F)(F)F)C(=O)NC3=C(C=C4C(=C3)C=NN4)F
# How it was run: as §1
# [17] = compound: CC1=C(C2=C(C=C1)C(=O)C3=CC=CC=C3N2CCCN)C
# How it was run: as §1
# [18] = compound: CC1=C(C=C(C=C1)NC(=O)C2=CC(=CC=C2)C(C)(C)C#N)NC3=CC4=C(C=C3)N=CN(C4=O)C
# How it was run: as §1
# [19] = compound: CC1=C(C=C(C=C1)NC(=O)C2=CC(=CC=C2)N(C)C)NC(=O)C3=CC=C(C=C3)O
# How it was run: as §1
# [20] = compound: CC1=CC=C(C=C1)SC2=C3C=C(SC3=CN=C2)C(=O)N
# How it was run: as §1
# Sequence of UniProt Q13057 (Q13057 whole entry, looked up): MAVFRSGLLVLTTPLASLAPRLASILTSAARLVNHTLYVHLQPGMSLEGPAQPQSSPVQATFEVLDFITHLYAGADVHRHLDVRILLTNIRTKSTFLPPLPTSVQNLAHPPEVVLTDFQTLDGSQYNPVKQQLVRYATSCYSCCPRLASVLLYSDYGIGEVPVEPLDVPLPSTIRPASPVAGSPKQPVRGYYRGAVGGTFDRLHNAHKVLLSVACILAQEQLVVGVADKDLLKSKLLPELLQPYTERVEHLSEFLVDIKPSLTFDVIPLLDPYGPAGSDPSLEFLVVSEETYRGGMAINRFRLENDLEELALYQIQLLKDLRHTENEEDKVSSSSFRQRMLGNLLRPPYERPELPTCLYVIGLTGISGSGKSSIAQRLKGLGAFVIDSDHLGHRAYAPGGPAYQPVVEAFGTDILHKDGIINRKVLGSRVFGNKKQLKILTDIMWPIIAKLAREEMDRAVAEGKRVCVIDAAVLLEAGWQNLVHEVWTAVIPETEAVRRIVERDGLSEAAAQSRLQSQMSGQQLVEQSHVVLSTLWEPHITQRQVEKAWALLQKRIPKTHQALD
# Sequence of UniProt O60762 (O60762 whole entry, looked up): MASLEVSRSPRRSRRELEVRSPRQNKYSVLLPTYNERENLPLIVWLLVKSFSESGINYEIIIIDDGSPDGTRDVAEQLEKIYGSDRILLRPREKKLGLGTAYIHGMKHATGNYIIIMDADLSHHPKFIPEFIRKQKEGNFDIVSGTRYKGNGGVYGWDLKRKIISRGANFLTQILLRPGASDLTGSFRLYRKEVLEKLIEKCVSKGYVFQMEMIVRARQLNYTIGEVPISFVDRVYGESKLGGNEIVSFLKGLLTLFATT
# Sequence of UniProt P26374 (P26374 whole entry, looked up): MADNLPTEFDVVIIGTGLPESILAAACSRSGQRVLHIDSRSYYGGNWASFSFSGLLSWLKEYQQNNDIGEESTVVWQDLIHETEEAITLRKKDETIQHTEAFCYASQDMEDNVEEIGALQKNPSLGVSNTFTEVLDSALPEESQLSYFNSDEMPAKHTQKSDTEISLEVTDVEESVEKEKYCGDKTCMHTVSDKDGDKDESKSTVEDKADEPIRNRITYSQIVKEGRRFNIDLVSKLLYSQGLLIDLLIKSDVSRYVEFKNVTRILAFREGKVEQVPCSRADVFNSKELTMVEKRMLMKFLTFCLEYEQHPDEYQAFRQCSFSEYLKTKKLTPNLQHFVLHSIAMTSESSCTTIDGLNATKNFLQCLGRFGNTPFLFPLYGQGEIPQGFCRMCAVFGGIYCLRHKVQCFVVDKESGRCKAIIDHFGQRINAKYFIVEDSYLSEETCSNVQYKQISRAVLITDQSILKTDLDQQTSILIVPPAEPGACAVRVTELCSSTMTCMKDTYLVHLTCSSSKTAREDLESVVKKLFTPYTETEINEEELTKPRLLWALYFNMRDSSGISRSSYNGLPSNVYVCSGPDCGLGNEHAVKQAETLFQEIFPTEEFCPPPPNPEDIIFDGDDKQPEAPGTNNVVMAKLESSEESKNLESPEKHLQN
# Sequence of UniProt Q9H4E7 (Q9H4E7 whole entry, looked up): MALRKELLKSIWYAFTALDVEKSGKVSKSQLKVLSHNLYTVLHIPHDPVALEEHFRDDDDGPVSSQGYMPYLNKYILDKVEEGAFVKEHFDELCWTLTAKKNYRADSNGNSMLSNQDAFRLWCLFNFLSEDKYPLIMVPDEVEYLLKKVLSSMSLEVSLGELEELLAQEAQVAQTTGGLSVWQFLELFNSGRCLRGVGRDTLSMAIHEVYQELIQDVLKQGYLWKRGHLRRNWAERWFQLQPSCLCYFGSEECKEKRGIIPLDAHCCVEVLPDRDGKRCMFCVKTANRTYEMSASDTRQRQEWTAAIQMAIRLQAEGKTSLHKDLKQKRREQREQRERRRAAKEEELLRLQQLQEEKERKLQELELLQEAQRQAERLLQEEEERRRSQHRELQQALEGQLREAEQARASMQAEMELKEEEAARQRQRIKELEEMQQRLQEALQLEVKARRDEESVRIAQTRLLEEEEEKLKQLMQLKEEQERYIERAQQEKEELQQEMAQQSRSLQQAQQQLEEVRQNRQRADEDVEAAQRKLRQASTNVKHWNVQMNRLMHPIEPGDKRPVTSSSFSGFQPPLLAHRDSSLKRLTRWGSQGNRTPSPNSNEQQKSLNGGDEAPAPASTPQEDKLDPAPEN
# Sequence of UniProt Q13217 (Q13217 whole entry, looked up): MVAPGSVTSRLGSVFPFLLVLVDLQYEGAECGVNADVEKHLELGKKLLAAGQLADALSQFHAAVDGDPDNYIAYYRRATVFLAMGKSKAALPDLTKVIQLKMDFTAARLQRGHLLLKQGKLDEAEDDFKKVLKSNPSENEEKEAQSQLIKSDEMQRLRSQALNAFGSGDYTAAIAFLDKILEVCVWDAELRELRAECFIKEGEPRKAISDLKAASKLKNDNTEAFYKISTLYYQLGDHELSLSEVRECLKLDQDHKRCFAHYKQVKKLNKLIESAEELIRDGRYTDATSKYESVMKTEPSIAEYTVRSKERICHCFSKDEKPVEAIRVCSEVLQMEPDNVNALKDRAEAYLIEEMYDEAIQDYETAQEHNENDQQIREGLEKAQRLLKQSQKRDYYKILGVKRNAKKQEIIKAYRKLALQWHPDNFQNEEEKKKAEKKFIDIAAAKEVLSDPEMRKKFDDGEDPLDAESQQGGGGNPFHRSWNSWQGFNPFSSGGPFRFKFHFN
# Sequence of UniProt P61024 (P61024 whole entry, looked up): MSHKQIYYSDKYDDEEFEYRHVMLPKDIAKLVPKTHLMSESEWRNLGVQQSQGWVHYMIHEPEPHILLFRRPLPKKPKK
# Sequence of UniProt Q9H3Z4 (Q9H3Z4 whole entry, looked up): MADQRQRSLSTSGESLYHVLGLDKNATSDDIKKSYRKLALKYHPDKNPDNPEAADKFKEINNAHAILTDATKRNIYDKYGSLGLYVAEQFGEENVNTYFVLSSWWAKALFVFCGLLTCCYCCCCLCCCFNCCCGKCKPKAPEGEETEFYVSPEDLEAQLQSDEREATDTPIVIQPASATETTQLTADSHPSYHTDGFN
# Sequence of UniProt P49674 (P49674 whole entry, looked up): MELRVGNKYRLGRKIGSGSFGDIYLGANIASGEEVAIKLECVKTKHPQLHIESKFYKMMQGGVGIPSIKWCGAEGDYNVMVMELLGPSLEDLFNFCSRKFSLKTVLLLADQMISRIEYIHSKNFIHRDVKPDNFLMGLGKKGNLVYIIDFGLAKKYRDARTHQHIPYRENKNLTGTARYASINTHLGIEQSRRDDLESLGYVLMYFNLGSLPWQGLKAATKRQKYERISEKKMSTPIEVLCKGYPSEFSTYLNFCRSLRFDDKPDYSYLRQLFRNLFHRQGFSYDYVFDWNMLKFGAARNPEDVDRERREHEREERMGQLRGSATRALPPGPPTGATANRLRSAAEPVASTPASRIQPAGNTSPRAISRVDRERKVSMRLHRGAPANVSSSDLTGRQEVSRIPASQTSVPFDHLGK
Target,log2 fold change [1],log2 fold change [2],log2 fold change [3],log2 fold change [4],log2 fold change [5],log2 fold change [6],log2 fold change [7],log2 fold change [8],log2 fold change [9],log2 fold change [10],log2 fold change [11],log2 fold change [12],log2 fold change [13],log2 fold change [14],log2 fold change [15],log2 fold change [16],log2 fold change [17],log2 fold change [18],log2 fold change [19],log2 fold change [20]
CKS1B (UniProt P61024),-0.058,-0.097,-0.037,0.042,0.008,0.121,0.092,0.038,-0.012,-0.018,0.049,0.01,-0.161,-0.034,0.011,0.055,0,-0.059,0.003,-0.012
DNAJC3 (UniProt Q13217),-0.002,-0.057,0.06,0.008,-0.021,-0.032,-0.02,-0.033,-0.047,0.011,0.009,-0.004,-0.022,0.007,-0.021,0.024,0.006,-0.011,-0.054,-0.018
DPM1 (UniProt O60762),-0.009,-0.039,-0.036,0.056,-0.015,-0.007,0.041,-0.022,-0.014,-0.008,-0.016,-0.018,-0.025,-0.027,-0.009,0.033,0.015,0.006,0.014,0.023
COASY isoform 2 (UniProt Q13057),0.006,-0.049,-0.044,-0.007,0.022,-0.018,-0.05,-0.019,0.024,-0.019,0.024,-0.015,0.103,0.002,-0.003,0.013,-0.001,-0.013,0.037,0.014
CHML (UniProt P26374),-0.03,-0.031,0.028,-0.026,-0.013,-0.021,-0.004,-0.033,-0.001,-0.012,-0.029,-0.017,-0.008,-0.004,-0.009,-0.012,0,-0.003,-0.017,-0.006
DNAJC5 (UniProt Q9H3Z4),-0.003,0.037,-0.018,-0.021,0.053,0.033,0,0.049,-0.005,-0.012,-0.029,-0.072,-0.013,-0.043,-0.044,0.06,-0.008,0.048,-0.036,-0.116
DEF6 (UniProt Q9H4E7),0.02,0.07,-0.072,0.067,-0.104,0.016,-0.131,0.05,0,0.019,0.016,-0.007,0.098,-0.014,0.022,0.028,-0.024,-0.026,0.066,-0.001
CSNK1E (UniProt P49674),-0.003,0.006,0.161,0.047,0.018,0.297 (active),0.345 (active),-0.056,0.009,-0.032,0.029,0.287,0.208,-0.026,-0.04,-0.012,-0.064,-0.049,-0.028,-0.039
